Measurements published in PubChem BioAssay AID431 (Sanford-Burnham Center for Chemical Genomics, 2006).
Out of some 63,000 compounds screened, about 1,100 (1.7%) were called active. This is one part of a sample in which actives are shown more often than they occur. Results with a measured potency or affinity are listed apart. Values without a mark were called inactive.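 Rule for the calls: active = compounds whose percent cytotoxicity in the single-dose primary screen, scaled between solvent and toxic-drug controls, exceeds 50; inactive = the rest.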

Assay: cytotoxicity in KRAS-transformed pancreatic duct cells, primary screen, cell-based, fluorescence, HTS (AID 431);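 note: 0% = DMSO solvent wells and 100% = doxorubicin-treated wells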
Conditions: HPDE-C7K KRASV12 cells, Alamar Blue viability, 48 h; at 10 µM; hits give high values

Row | SMILES | cytotoxicity
1 | CC[C@@H](C)[C@H](NC(=O)OC(C)(C)C)c1nnc(S(=O)(=O)Cc2cc(C)ccc2C)o1 | 46.9%
2 | CCc1ncc(C(O)c2cccc(OC)c2OC)n1C (centres undefined) | 6.9%
3 | CCCn1c(=O)c2ccccc2n2c(SCCOc3ccc(OC)cc3)nnc12 | -17.4%
4 | CC1(C)CC(=O)C2=C(C1)NC(SCC(=O)Nc1ccccc1)=C(C#N)C21CCCCC1 | -9.5%
5 | O=c1cc(-c2ccccc2)[nH]c2nc3ccccc3n12 | 31.4%
6 | O=C(Cn1c(CO)nc2ccccc21)Nc1cc(C(F)(F)F)ccc1N1CCOCC1 | -13.4%
7 | OCC(CO)(CO)N=Cc1c(O)ccc2ccccc12 | 68% (active)
8 | CCn1c(SCC(=O)Nc2nc(-c3ccccc3)cs2)nnc1-c1ccccc1 | 23.1%
9 | Cc1ccc(S(=O)(=O)Cn2nnnc2CN2CCCC3(CCCCC3)C2)cc1 | 4.3%
10 | COc1ccc(-c2cn3cccnc3n2)cc1NC(=O)c1ccc(Br)o1 | 8.3%
11 | CCOC(=O)Cc1cc(=O)n(-c2nc3ccccc3s2)[nH]1 | 79.8% (active)
12 | CCCCNC(=O)C1CCCN1C(=O)Nc1cccc(OC)c1 (centres undefined) | -7.7%
13 | CCN=C1SC(C(N)=O)CC(=O)N1CC (centres undefined) | 0.6%
14 | CCOc1ccccc1NC(=O)NC1CCN(CC(=O)Nc2ccc3c(c2)OCCO3)CC1 | -18.3%
15 | COc1ccc(C(=O)CSc2nnc(-c3ccoc3C)n2CC2CCCO2)cc1 (centres undefined) | -33%
16 | Cc1ccc(NC(=O)c2nnn(-c3cc(C)cc(C)c3)c2N)cc1 | 51.9% (active)
17 | CCOC(=O)N1CCN(Cc2nc(N)nc(Nc3ccc(Oc4ccccc4)cc3)n2)CC1 | 28%
18 | CCSC1=N/C(=C\c2ccc3c(c2)OCO3)C(=O)S1 | 40.9%
19 | COCCOC(=O)c1[nH]c2c(c1C)C(=O)CC(c1ccccc1)C2 (centres undefined) | 71.5% (active)
20 | c1ccc2c3c([nH]c2c1)-c1[nH]ncc1CC3 | 50.2% (active)
21 | Cc1ccc2nc(Nc3nc(C)cc(C(F)(F)F)n3)nc(C)c2c1 | -18.7%
22 | CCOC(=O)c1c(N)n[nH]c1-c1ccc(OC)cc1 | 6.6%
23 | COc1ccc(-c2cc(C(F)F)n3ncc(C(=O)NCCCN4CCCC4=O)c3n2)cc1 | -8.7%
24 | COc1ccc(C(=O)NCCn2ccc3ccccc32)c(OC)c1 | -8.9%
25 | COc1ccc(C2C(C(C)=O)=C(C)N=c3s/c(=C/c4ccc5c(c4)OCO5)c(=O)n32)cc1 (centres undefined) | -10.1%

Row | SMILES | cytotoxicity
26 | c1cn2cc(-c3ccc4c(c3)OCO4)nc2s1 | 15.3%
27 | COc1cccc2sc(Nc3nc(-c4ccccn4)cs3)nc12 | 58.6% (active)
28 | CC(CN1CCOCC1)OC(=O)c1ccc2c(c1)OCCO2 (centres undefined) | 9.2%
29 | Cc1ccc(NC(=O)c2ccc(OC(=O)c3ccco3)cc2)cc1 | -14.7%
30 | COCCn1c(SCC(=O)Nc2ccccc2)nc2c1c(=O)[nH]c(=O)n2C | -3.2%
31 | CCOC(=O)c1ccc(N=c2sc(C(=O)OC)cc(=O)n2C2CC2)cc1 | 14.1%
32 | COc1ccc(Cl)cc1S(=O)(=O)n1nnc2ccccc21 | 4.4%
33 | Cc1nnn(C23CC4CC(CC(C4)C2)C3)n1 | 4.5%
34 | Cc1ccc(C(=O)NCCNC(=O)CN2CCCC2)cc1 | -4.9%
35 | CC(C)CCNc1ncnc2c1nnn2Cc1ccccc1Cl | -8.2%
36 | Cc1nn(-c2ccccc2)c(OC(=O)c2cccs2)c1S(=O)(=O)c1ccccc1 | 1.2%
37 | O=C(CC1Nc2ccccc2NC1=O)Nc1ccccc1 (centres undefined) | -3.2%
38 | CC1CCCC(NC(=O)CSc2nnc(N)s2)C1C (centres undefined) | -4.3%
39 | O=C(c1cccc(-c2nnc(-c3ccccc3)o2)c1)N1CCCCC1 | 14%
40 | CCOc1ccc(OC(=O)c2cccnc2)cc1 | 10.2%
41 | C=C(C)COc1ccc(-c2ncncc2Oc2ccc(OC)cc2)c(O)c1 | 17.6%
42 | O=C(NC1CCCC1)C1CC1c1ccccc1 (centres undefined) | 17.8%
43 | CCc1c(C)sc(NC(=O)c2cccs2)c1C(=O)OC(C)C | 51.6% (active)
44 | O=C(Nc1ncnc2sc3c(c12)CCC3)c1ccco1 | 10.7%
45 | O=C(Nc1ccc(C(=O)Oc2ccccc2)c(O)c1)c1ccco1 | -1.3%
46 | CC(=O)Nc1ccc(NC2=CC(=O)CC(C)(C)C2)cc1 | -3%
47 | CCOC(=O)c1sc(NC(=O)CSc2ncn(-c3ccccc3)n2)nc1C | 76.1% (active)
48 | COc1ccc(CC(=O)Nc2c3c(nn2-c2cccc(C)c2C)CS(=O)C3)cc1OC (centres undefined) | 0.8%
49 | COC(=O)c1cn(CC(=O)N2CCCCCC2)c2ccccc12 | 3.6%
50 | COc1ccccc1C(=O)Nc1nc2ccc(S(C)(=O)=O)cc2s1 | -0.1%

Row | SMILES | cytotoxicity
51 | c1ccc(-c2nnc(N3CCN(c4ccccn4)CC3)c3ccccc23)cc1 | -2.1%
52 | COC(=O)Cn1cnc2c(C#N)c3n(c2c1=O)CCCCC3 | -14.2%
53 | CCOC(=O)COc1ccc2nsnc2c1Cl | 2.6%
54 | CCN(CC)CCNC(=O)c1cc2c(=O)n(C)c3ccccc3c2n1C | -20%
55 | O=C(c1ccc(Cn2cc(Cl)cn2)o1)N1CCN(Cc2ccc3c(c2)OCO3)CC1 | 12%
56 | Cc1ccc(C(=O)CSc2nnc(CNc3ccc(C)cc3C)n2Cc2ccco2)cc1 | 30.1%
57 | O=C(c1ccc2ccccc2c1)N1CCN(c2ccc(O)cc2)CC1 | 65.9% (active)
58 | CCOC(=O)c1cccc(NC(=O)CN(C)S(=O)(=O)c2cnc[nH]2)c1 | -9.7%
59 | COc1ccc(Oc2c(C)oc3cc(OC(=O)N4CCOCC4)ccc3c2=O)cc1 | -5%
60 | OCCN(Cc1ccccc1)Cc1ccccc1F | -13.3%
61 | COc1ccccc1-c1nnc2sc(-c3ccc(N(C)C)cc3)nn12 | 44%
62 | O=S(=O)(Nc1nc2ccccc2nc1NCc1ccco1)c1ccc(Cl)cc1 | 20.9%
63 | COc1cccc(C(=O)Nc2nnc(-c3cccs3)o2)c1 | 15.6%
64 | OC[C@H]1O[C@@H](n2cnc3c(NC4CCCC4)ncnc32)[C@H](O)[C@@H]1O | 3.7%
65 | O=C(Nc1ccc(N2CCOCC2)c(Cl)c1)c1cccc(F)c1 | 31.3%
66 | NC(=O)CSc1nc2ccccc2n1-c1ccccc1 | 8.7%
67 | CCCCOC(=O)c1ccc(NC(=O)c2ccoc2C)cc1 | 5%
68 | O=C(CN(C1CCCCC1)S(=O)(=O)c1ccccc1)NCc1cccnc1 | 73.1% (active)
69 | CC(C)(C)Nc1ncnc2c1cnn2-c1ccccc1 | 17.2%
70 | COc1ccc(CCn2c(N)c(C#N)c3nc4ccccc4nc32)cc1OC | -1.9%
71 | Cc1nnc(Sc2nc(Sc3nnc(C)s3)nc(N3CCN(C)CC3)n2)s1 | 102% (active)
72 | CCCc1cc(=O)[nH]c(SCC(=O)c2cc(C)n(CCOC)c2C)n1 | 1.9%
73 | O=C(CCn1c(=O)c2sccc2n(CC(=O)OCc2ccccc2)c1=O)NCc1ccco1 | -12.9%
74 | Cc1ccccc1Cc1c(C)nc2c(C(=O)N3CCN(Cc4ccc5c(c4)OCO5)CC3)cnn2c1C | -9.2%
75 | CCOc1ccc(OCC)c(NC(=O)CN(c2ccc(C)cc2)S(=O)(=O)c2c(C)noc2C)c1 | -6.3%

Row | SMILES | cytotoxicity
76 | CN1CCN(Cc2ccc(OCc3ccccc3)cc2)CC1 | 33.9%
77 | CCOC(=O)Cc1c(C)c2ccc(N(CC)CC)cc2oc1=O | -21.9%
78 | CCCn1c(=N)n(CC(O)COc2cccc(C)c2)c2ccccc21 (centres undefined) | 12.4%
79 | CCN(CC)c1ccc2c(C)c(CN3CCOCC3)c(=O)oc2c1 | 26.6%
80 | CCc1nc2sc3c(c2c(=O)n1N)CCC3 | -6.1%
81 | C=CCNc1oc(Cc2cccc3ccccc23)nc1C#N | -8.6%
82 | CCOC(=O)c1sc2nc(-c3ccco3)c3c(c2c1N)CC(C)(C)OC3 | 57.4% (active)
83 | CCn1c(NC2CCCCC2)nc2ccccc21 | 15.1%
84 | N#Cc1c(NCCO)nc(NCc2ccccc2)c2c1CCN(Cc1ccccc1)C2 | 40.8%
85 | CC(=O)N1C(=O)C2(Nc3ccccc3N2)c2ccccc21 | 2.8%
86 | CC(=O)c1cccc(NC(=O)NC(C)c2ccncc2)c1 (centres undefined) | -4.4%
87 | CCN(CC)CCOc1nc(C)nc2c1oc1ccccc12 | -1.3%
88 | N#CC1=C(N)Oc2cc(O)ccc2C1c1ccccc1 (centres undefined) | 1.7%
89 | COc1ccc(C2c3c(-c4ccccc4O)n[nH]c3C(=O)N2CCc2ccc(OC)c(OC)c2)cc1 (centres undefined) | 51.4% (active)
90 | CN(C)c1ccc2c(c1)OC(N)=C(C#N)C2c1cccc(F)c1 (centres undefined) | 55.5% (active)
91 | CCc1cc(C(=O)Cc2nc3ccccc3[nH]2)c(O)cc1O | 20%
92 | C=CCn1c(N)c(C(=O)OCCC)c2nc3ccccc3nc21 | 7.1%
93 | O=C1COc2ccc(C(=O)c3ccccc3)cc2CN1 | -4.7%
94 | Cc1ccc(S(=O)(=O)Cc2ccc(C(=O)N3CCN(c4cc(C)ccc4C)CC3)o2)cc1 | 20.6%
95 | CCc1cc2c(N3CCN(c4ccccc4)CC3)ncnc2s1 | 91.1% (active)
96 | COc1ccc(N=C2SC(C(=O)Nc3ccc4c(c3)OCO4)CC(=O)N2C)cc1 (centres undefined) | -25%
97 | O=C(CN1CCN(c2ccc(Cl)cc2)CC1)Nc1ccc(F)c(F)c1 | -4.6%
98 | Cc1cc(=O)[nH]c(SCC(=O)N2CCN(C(c3ccccc3)c3ccccc3)CC2)n1 | -3.1%
99 | O=C(COc1ccc(Cl)cc1)Nc1ccc2oc(-c3ccncc3)nc2c1 | -3%
